Assay results published in PubChem BioAssay AID686978 (National Center for Advancing Translational Sciences (NCATS), 2013).
In all, about 420,000 compounds went through this assay and about 64,000 (15%) were called active. Roughly 27% stayed inconclusive and do not appear here. Calls come from the whole dose curve; as a rule, active = well fitted inhibition curve with a large enough effect; inconclusive = small, poorly fitted or top-dose-only effect; inactive = flat fitted curve, though single readings scatter. Only a sample is shown.

Assay: qHTS for Inhibitors of human tyrosyl-DNA phosphodiesterase 1 (TDP1): qHTS in cells in absence of CPT; note: nearly all actives have a fitted effect of over 55% in size
Conditions: DT40 Tdp1-/- hTDP1 cells, no CPT, ATP luminescence, 48 h; activity change, negative = growth inhibition: at 46.2 µM (top of the series)
Summary of the method: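 Seeded 400 DT40-hTDP1 cells/well (vehicle DMSO, no 20 nM CPT); pinned compounds; ≥48 hr at 37 °C; CellTiter-Glo luminescence as viability measure.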
% is set by controls: 0 for no effect and ±100 for the full control effect; potency is the fitted concentration of half-maximal effect.

Row | Compound | activity change, negative = growth inhibition | Potency
1 | CCc1ccc(OCCCn2c(CCCNC(=O)C3CCCCC3)nc3ccccc32)cc1 | – | 4.47 µM (active)
2 | Cc1ccc(Cn2c(C)c3cnn(CC(=O)NCCN4CCOCC4)c(=O)c3c2C)cc1 | -3.15% (inactive) | –
3 | COc1ccc(C2(C#N)CCC(C(=O)O)CC2)cc1OC1CCCC1 (configuration not stated) | -28.1% (inactive) | –
4 | CCn1ccnc1CN(C)C(=O)c1ccc2nc(Cc3ccc(OC)cc3)oc2c1 | -4.12% (inactive) | –
5 | CC(Oc1ccc(Cl)cc1)c1ccnn1S(C)(=O)=O (configuration not stated) | -19.6% (inactive) | –
6 | CCOc1cccc(-c2nnc(SCC(=O)NC3CC3)n2C)c1 | 16.9% (inactive) | –
7 | Cc1ccc(SCCN2C(=O)NC(C)(C)C2=O)cc1 | -8.19% (inactive) | –
8 | CCOC(=O)N1CCN(S(=O)(=O)c2ccc3c(c2)C(C)C(=O)N3)CC1 (configuration not stated) | 0.632% (inactive) | –
9 | O=C(N/N=C/c1ccc(O)c2ccccc12)c1cccnc1 | -15.7% (inactive) | –
10 | O=C1C2N=NN(CC(=O)N3N=C(c4cccc5ccccc45)CC3c3ccccc3)C2C(=O)N1c1ccccc1 (configuration not stated) | – | 29.1 µM (active)
11 | CC(=O)c1cccc(Nc2ccc3cc(S(=O)(=O)N4CCC(C)CC4)ccc3n2)c1 | – | 16.4 µM (active)
12 | CN(C(=O)CSc1nc(C2CC2)nc2ccccc12)c1nc(-c2ccccc2)cs1 | – | 20.6 µM (active)
13 | OCC[C@H]1C[C@H](O)[C@@H](O)[C@]2(CCCCO2)O1 | -6.13% (inactive) | –
14 | Cc1nc(N)nc(Cl)c1CCC1OCCO1 | -6.83% (inactive) | –
15 | O=C(Nc1ccc(S(=O)(=O)Nc2nccs2)cc1)c1cc(=O)[nH]c2ccccc12 | 13.3% (inactive) | –
16 | Cc1cccc(C)c1NC(=O)CN1CCN(c2ccc(F)cc2)CC1 | – | 20.6 µM (active)
17 | CNc1ccc(-c2nc(-c3ccco3)no2)cc1[N+](=O)[O-] | -19.6% (inactive) | –
18 | CCc1ccc(NC(=O)C(=O)N/N=C(\C)CC(=O)NCCOC)cc1 | -7.62% (inactive) | –
19 | Cc1ccc(NC(=O)CN(C)C(=O)Cn2nnc(-c3ccccc3)n2)cc1 | -1.72% (inactive) | –

Row | Compound | activity change, negative = growth inhibition | Potency
20 | Cc1ccc2[nH]c3c(=O)n(Cc4ccccn4)cnc3c2c1 | -6.59% (inactive) | –
21 | O=C(NC1(C(F)(F)F)NC(=O)N(C2CCCCC2)C1=O)c1ccco1 (configuration not stated) | -3.09% (inactive) | –
22 | COc1ccc(NC(=O)COC(=O)c2ccncc2)c(OC)c1 | -8.51% (inactive) | –
23 | CC1(C(=O)O)CCN1C(=O)/C=C/c1ccccc1 (configuration not stated) | -14.2% (inactive) | –
24 | CNS(=O)(=O)c1ccc(NC(=O)C2CC(=O)N(c3ccc(Cl)cc3)C2)cc1 (configuration not stated) | -25.9% (inactive) | –
25 | C#CCNc1ccc(C(=O)OCC)cc1 | -31.1% (inactive) | –
26 | CCN(CC)S(=O)(=O)c1ccc2c3c(cccc13)C(=O)S2 | -13.9% (inactive) | –
27 | CCOCCCNC(=S)N1CCC(NC(=O)C2CCCCC2)CC1 | 23.4% (inactive) | –
28 | COC(=O)c1cc(NC(=O)c2ccco2)ccc1N1CCOCC1 | -17.8% (inactive) | –
29 | CCc1cc2c(=O)c(-c3nc4ccccc4n3C)c(CCCC(=O)O)oc2cc1OC(=O)C(C)(C)C | -28.1% (inactive) | –
30 | C=C(C)C(=O)O[C@H]1C/C(C)=C\C(=O)/C=C(\C)[C@H](O)[C@@H]2OC(=O)C(=C)[C@@H]21 | – | 1.16 µM (active)
31 | COCCCNC(=S)N(Cc1ccccc1)Cc1ccc(F)cc1 | -14.6% (inactive) | –
32 | Cc1ccc(N=C2SCCCN2C(=O)c2cccc(N3C(=O)CCC3=O)c2)cc1Cl | -7.58% (inactive) | –
33 | CCn1c(COc2ccccc2)nnc1SCC(=O)NCc1ccco1 | -37.1% (inactive) | –
34 | COc1ccc(-c2sc3ccc(OC)cc3c2C#Cc2ccccn2)cc1 | – | 18.4 µM (active)
35 | Cc1cc(C(=O)NCCc2ccc(Cl)cc2)c(C)o1 | -17.5% (inactive) | –
36 | Cc1ccc(-c2nc3ccccc3[nH]c2=O)cc1 | 8.47% (inactive) | –
37 | COc1ccc(/C(O)=C2/C(=O)C(=O)N(c3nc(C)c(C)s3)C2c2ccco2)cc1 (configuration not stated) | -16.5% (inactive) | –
38 | COC(=O)C1=C(C)NC(=O)/C1=C/c1ccc(CNS(=O)(=O)c2ccc(C)cc2)o1 | -16.5% (inactive) | –

Row | Compound | activity change, negative = growth inhibition | Potency
39 | Cc1ccc(S(=O)(=O)NNC(=O)Nc2cccc3ccccc23)cc1 | -108% (inactive) | –
40 | COc1cc2c(cc1OC)C(/C=C/c1ccco1)=NCC2 | – | 13 µM (active)
41 | O=C(NCc1ccco1)c1cccn2c(=O)c3c4c(sc3nc12)CCCC4 | – | 7.31 µM (active)
42 | CN(C)CC(C)(C)CNC(=O)c1cc(Br)cc(Br)c1O | 1.87% (inactive) | –
43 | CC(C)C(=O)NCc1cc(-c2ccc(Cl)cc2)no1 | 8.37% (inactive) | –
44 | CCCCCC(=O)Nc1ccc(C(=O)N/N=C/c2ccc([N+](=O)[O-])cc2)cc1 | -26.6% (inactive) | –
45 | Cc1cc(C(=O)COc2ccc(Br)cc2F)c(C)n1C1CC1 | – | 3.26 µM (active)
46 | CC(=O)N1CCN(S(=O)(=O)c2c(F)cc(F)c(Cl)c2F)CC1 | -23.5% (inactive) | –
47 | CC(OC(=O)c1ccc2ccccc2n1)C(=O)c1ccccc1 (configuration not stated) | 12.4% (inactive) | –
48 | CCN1CCN(C(=O)CCN2C(=O)c3ccccc3C2=O)CC1 | 6.03% (inactive) | –
49 | Fc1ccc(N2CCN(Cc3cnc(Oc4ccc(Br)cc4)s3)CC2)cc1 | -18.2% (inactive) | –
50 | Cc1cc(NC(=O)CCC(=O)N(c2cccc(F)c2)C(C(=O)NC2CCCC2)c2ccncc2)no1 (configuration not stated) | -2.57% (inactive) | –
51 | Cc1cc([N+](=O)[O-])ccc1NC(=O)c1ccc(NC(=O)C(C)C)cc1 | – | 18.4 µM (active)
52 | N#Cc1cccc(CSc2ncnc(N)n2)c1 | -16.2% (inactive) | –
53 | O=C(Nc1ccccc1)c1ccccc1Br | -23.4% (inactive) | –
54 | COc1cccc(C2CC(c3ccccc3)=NN2S(=O)(=O)c2ccccc2)c1OC (configuration not stated) | – | 25.9 µM (active)
55 | O=C(NC1CCCCC1)n1c(=O)oc2cc(S(=O)(=O)N3CCCCC3)ccc21 | -4.25% (inactive) | –
56 | CCOC(CNC(=O)C(=O)NCC(c1ccco1)N1CCN(c2ccc(OC)cc2)CC1)OCC (configuration not stated) | 11.3% (inactive) | –
57 | CCCS(=O)(=O)N1CCC(C(=O)NCCc2ccc(OC)c(OC)c2)CC1 | -1.2% (inactive) | –
